High-throughput results as filed in PubChem BioAssay.
An excerpt weighted towards active compounds, which were near 2.3% of everything screened.
KDM4E inh = inhibitors of human JMJD2E histone demethylase | B2RXH2 | JMJD2E catalytic domain, FDH-coupled NADH fluorescence (FDH is formaldehyde dehydrogenase) | Potency, µM (titrated, usually from 57.1 µM), for the others: top-dose activity change, negative = inhibition, usual class: inhibitors | actives 1.6% (n = 230,000); active = well fitted inhibition curve with a large enough effect, not every such curve was filed as active; inconclusive = small, poorly fitted or top-dose-only effect, or another doubt; inactive = no such curve, though single readings can be large or run the other way;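 note: potency is the fitted concentration of half-maximal effect; 0% = wells with enzyme and -100% = buffer wells without enzyme; nearly all actives have a fitted effect of over 50% in size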
HTT aggregate = inhibitors of mutant huntingtin aggregate formation in PC12 cells; PC12 HttQ103-GFP aggregates, Acumen cytometry, 40 h; AID 1688; Potency, µM (highest dose often 46.1 µM), without a hit: at the top dose activity change, negative = inhibition, hits mostly inhibitors; actives 1.1% (n = 220,000); note: potency is the fitted concentration of half-maximal effect; % is set by controls: 0 for no effect and ±100 for the full control effect; nearly all actives have a fitted effect of over 60% in size
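PC12/HTTQ103-GFP, ecdysone-inducible; teb 100 nM; cpd qHTS titration; GFP aggregates read on laser cytometer, Ex 488/Em 500-530 nm.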
HTT ATP protect = Huntington cell model cytoprotection by ATP luminescence. actives 0.14% (n = 230,000). Potency, µM (top dose mostly 56.4 µM), for inactives: cytoprotection (ATP increase), most hits filed as activators. PC12 HTT-Q103 induced, cytoprotection, ATP luminescence, 40 h; note: potency is the fitted concentration of half-maximal effect; % of control where 0% means no effect; nearly all actives have a fitted effect of over 45% in size
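PC12 cells with ecdysone-inducible HTT exon 1 Q103-GFP, induced with 100 nM tebufenozide and co-treated with library compounds in a dose series (1536-well, 1500 cells/well). Cytoprotection read as ATP content by ATPlite luminescence.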
FBPA coupling cs = coupling enzyme interference in Giardia aldolase counter-screen | coupling enzyme system counterscreen, AmpLite Red fluorescence | activity change, negative = inhibition, % at 58.2 µM, hits read low | actives 0.67% (n = 290,000) | AID 2472; in the data active = activity change below about -30%; note: % is set by controls: 0 for no effect and ±100 for the full control effect
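Activity here indicates interference with the coupling reaction, not aldolase inhibition. Compounds at 57.5 uM final met coupling enzymes for 10 min at RT; substrate and AmpLite Red detection followed, with a 525/598 nm fluorescence read after 20 min.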
RGS12 GoLoco inh = RGS12 GoLoco-Gai1 interaction inhibition; P63096; Gai1:RGS12 GoLoco peptide FP, rhodamine, 10 min; Potency, µM (titrated, usually from 61.6 µM), for the others: at the top dose activity, negative = inhibition, actives largely listed as inhibitors; actives 0.44% (n = 230,000); active = well fitted inhibition curve with a large enough effect, not every such curve was filed as active; inactive = no such curve, though single readings can be large or run the other way; note: potency is the fitted concentration of half-maximal effect; % is set by controls: 0 for no effect and ±100 for the full control effect; nearly all actives have a fitted effect of over 30% in size
VDR inh = blocks the human vitamin D receptor. P11473. VDR-SRC2-3 peptide fluorescence polarization, 2 h. Potency, µM, without a hit: max response, negative = inhibition, usual class: inhibitors. actives 0.93% (n = 400,000); note: potency is the fitted concentration of half-maximal effect; % is set by controls: 0 for no effect and ±100 for the full control effect
Target sequence (P11473 whole entry, looked up): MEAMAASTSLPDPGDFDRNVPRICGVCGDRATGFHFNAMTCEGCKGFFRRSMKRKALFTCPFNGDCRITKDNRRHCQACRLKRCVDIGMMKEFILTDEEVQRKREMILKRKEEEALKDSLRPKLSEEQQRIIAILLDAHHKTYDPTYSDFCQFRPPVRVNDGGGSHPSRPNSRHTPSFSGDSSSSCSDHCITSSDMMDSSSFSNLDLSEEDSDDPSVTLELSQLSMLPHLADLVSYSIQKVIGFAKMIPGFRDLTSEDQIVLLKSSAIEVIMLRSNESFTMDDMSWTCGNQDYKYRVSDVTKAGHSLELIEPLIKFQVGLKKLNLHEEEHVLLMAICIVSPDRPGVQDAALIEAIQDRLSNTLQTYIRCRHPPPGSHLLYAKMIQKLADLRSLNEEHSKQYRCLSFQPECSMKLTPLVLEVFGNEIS
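FP read-out; VDR + SRC2-3 coactivator peptide; 23 nl compound by pintool; 2 h RT incubation; reagents held at 4 deg C, protected from light.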
* hit, by the source's call; ? = inconclusive; / = no result given; [ ] = another dose, or the depositor's remark. Unless noted, calls come from the whole dose curve; as a rule, active = well fitted curve in the direction sought with a large enough effect; inconclusive = small, poorly fitted or top-dose-only effect, or another doubt; inactive = no such curve, though single readings can be large; an effect the other way counts as inactive or inconclusive.

SMILES	KDM4E inh	HTT aggregate	HTT ATP protect	FBPA coupling cs	RGS12 GoLoco inh	VDR inh
CN1CCc2cc3c(cc2[C@@H]1[C@H]1OC(=O)c2c1ccc1c2OCO1)OCO3	/	/	2%	/	/	/
CCOP(=O)(OCC)/C(=N/OC(=O)c1ccccc1C)C(N)=O	11%	?	-16%[0.074 µM]	4	6%	0%
COc1cc2c(cc1OC)[C@@H]1C(=O)c3ccc(OC)c(CC=C(C)C)c3OC1CO2 (stereo partly drawn)	18µM*	/	/	-11	-4%	-7%
CC(=O)[C@@H]1CC[C@H]2[C@@H]3CC[C@@H]4CC(=O)CC[C@]4(C)[C@H]3CC[C@]12C	/	/	-25%	/	4%	50µM*
COc1cc2c(c(OC)c1OC)-c1ccc(O)cc1C(NC(C)=O)CC2 (stereo not drawn)	/	/	/	/	/	2%
Cc1ccc(NC2C(=O)NC(=O)NC2=O)cc1	/	/	/	/	/	14µM*
O=C1NC(=O)N(c2ccccc2)C(=O)/C1=C\c1ccc([N+](=O)[O-])s1	?	-11%[9.22 µM]	-3%[10 µM]	-12	101%	40µM*
COc1ccc(NC(=O)N2CC3(CCN(C(=O)Oc4ccccc4)CC3)C2)cc1	/	/	0%	0	2%	8%
Cc1onc(-c2ccccc2Cl)c1C(=O)NCc1ccccn1	11%	0.89µM*	3%[0.074 µM]	5	6%	-12%
COc1ccc(N2C(=O)/C(=C/c3ccc(OC)c(OC)c3)C(=O)NC2=S)cc1	/	/	/	0	/	?
CC1CCCC(C2(O)C(=O)Nc3ccccc32)C1=O (stereo not drawn)	-20%	?	-5%	3	14µM*	-8%
O=C(Nc1ccc(Oc2ccc(Cl)cc2)c(Cl)c1)c1cc(I)cc(I)c1O	/	13µM*	-54%	-9	/	?
COc1ccc2nc(/N=C/c3c(O)n(-c4cccc(Cl)c4)c(=O)[nH]c3=O)sc2c1	1%	7%	-15%	7	6%	50µM*
CCNC(=S)NCCC1=c2ccccc2=N/C1=C\c1c(O)n(C)c(=O)n(C)c1=O	-3%	26%[9.22 µM]	15%[10 µM]	-9	20%	32µM*
ClC1=C(Cl)C2(Cl)C3C(Cl)C(Cl)CC3C1(Cl)C2(Cl)Cl (stereo not drawn)	/	/	8%	/	-23%	/
O=C1NC(=O)C(Nc2ccccc2)C(=O)N1	/	/	/	/	/	25µM*
O=C1NC(=S)NC(=O)C1C(=O)Nc1ccccc1	/	/	/	-11	/	-22%
COc1ccc(N2C(=O)NC(=O)/C(=C/c3ccc4c(c3)Cc3ccccc3-4)C2=O)cc1	?	-6%	-12%	4	32%	/
CN1CCc2cc3c(c4c2C1Cc1ccccc1-4)OCO3 (stereo not drawn)	/	/	/	-35*	/	-5%
O=C1NC(=O)N(c2ccccc2)C(=O)/C1=C\c1ccc([N+](=O)[O-])o1	?	-14%[9.22 µM]	13%[10 µM]	-6	70%	/
CCC12CN3CC(CC)(CN(C1)C3c1ccccn1)C2=O (stereo not drawn)	/	/	/	/	/	12%
O=C(O)C1Sc2[nH]c(=O)sc2C2c3cc(Cl)ccc3OC(=O)C12 (stereo not drawn)	14µM*	0%	0%[0.074 µM]	-4	36%	-14%
OC[C@@H]1[C@@H](O)[C@H](O)[C@H]2[C@@H](O)CCN21	/	/	/	1	/	-2%
CCC1(CC)C(=O)NC(=O)N(C)C1=O	/	20%	16%	/	/	7%
COc1ccc(CCn2c(O)c(C=NCCN3CCCCC3)c(=O)[nH]c2=O)cc1OC	1%	-9%	6%	3	10%	-1%
SMILES	KDM4E inh	HTT aggregate	HTT ATP protect	FBPA coupling cs	RGS12 GoLoco inh	VDR inh
C[C@@H](CO)NC(=O)[C@@H]1C=C2c3cccc4[nH]cc(c34)C[C@H]2N(C)C1	?	/	17%[1.9 µM]	-18	-14%	/
COc1ccc(N2C(=O)NC(=O)/C(=C\c3ccccc3[N+](=O)[O-])C2=O)cc1	?	-2%[9.22 µM]	-4%[10 µM]	1	-11%	50µM*
[N-]=[N+]=[N-]	/	/	6%	/	9%	/
CCOP(=S)(OCC)O/N=C(\C#N)c1ccccc1Cl	/	/	/	0	/	22µM*
C[C@H](CCC(=O)O)C[C@H](C)C[C@H](C)C(=O)/C=C(\O)[C@H](C)C[C@H](C)C/C=C/[C@@H](C)[C@@H](O)[C@@H](C)[C@@H](O)C[C@@H]1CC[C@@](C)([C@H]2CC[C@@](C)([C@@H](C)O)O2)O1	/	/	-190%	5	12%	?
C=C1[C@@H]2C[C@]3(C(CC2=O)[C@]24C5C[C@H]3[C@H]2N(CC)C[C@]5(C)CC[C@@H]4O)[C@@H]1O (stereo partly drawn)	/	/	/	0	/	-14%
O=S(=O)(c1ccc(Cl)cc1)c1ccc(Cl)cc1	/	/	?	/	0%	-7%
c1ccc(C2CO2)cc1 (stereo not drawn)	/	/	2%	/	0%	/
Cc1cc[c]([Sb]2[O][C@H]([C@H](O)[C@H](O)C(=O)O)[C@@H](CO)[O]2)cc1	/	/	2%[10 µM]	/	/	/
NCCCNCCCCNCCCNC(=O)Cc1ccc(O)cc1	/	/	-44%[10 µM]	3	0%[14.2 µM]	2%
O=C1NC(=S)NC(=O)C1=Cc1c(Cl)cccc1Cl	/	/	/	/	/	16µM*
CC(C)[C@H](NC(=O)[C@H](CC(=O)O)NC(=O)[C@H](Cc1ccccc1)NC(=O)[C@@H](C)NC(=O)[C@@H](N)Cc1ccc(O)cc1)C(=O)N[C@H](C(=O)NCC(N)=O)C(C)C	/	/	/	-3	/	9%
CC(=O)[C@H]1CCC2C3CC[C@H]4C[C@@H](O)CC[C@]4(C)C3CC[C@@]21C (stereo partly drawn)	/	/	/	/	/	-7%
CCC(=O)N1N=C(c2c(O)n(CCc3ccccc3)c(=O)[nH]c2=O)CC1c1ccc(OC)c(OC)c1 (stereo not drawn)	20µM*	-10%[9.22 µM]	-5%[10 µM]	4	9%	-4%
COc1ccc(OC)c(N2C(=O)NC(=O)/C(=C\c3ccc([N+](=O)[O-])s3)C2=O)c1	22µM*	?	-9%	-20	193%	?
CN1C(=O)[C@]23CC4=CC=C[C@H](O)[C@H]4N2C(=O)[C@@]1(CO)SS3	/	/	/	-8	/	4µM*
COc1cc2c(c(OC)c1OC)-c1ccc(O)c(=O)cc1[C@@H](NC(C)=O)CC2	11µM*	/	?	0	10%	-17%
CCn1cc(C(=O)c2cccs2)c2ccccc21	-5%	-13%	3%	0	13%	17%
Cc1c(N=Nc2c(O)n(Cc3ccccc3)c(=O)[nH]c2=O)c(=O)n(-c2ccccc2)n1C	7.1µM*	-27%	10%[0.074 µM]	0	2%	?
